# “And” between values parts separate entries of the source, which are not always exact repeats. Identical values can stand only once. Among all 83,000 compounds or so, about 780 (0.94%) were called active.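 How the source made its calls: active means mean inhibition of at least 50% with a set share of replicates also reaching that level; inconclusive means no clear call, values can overlap the other calls; inactive means the rest.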 The full list was thinned out, with actives kept by preference. The source holds several records for some structures; these can differ, active in one and inactive in another.
# Assay: inhibitors of CD40-induced NF-kB signaling, primary screen, BL2 cells, luciferase reporter, single point (AID 1053188);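 further: 0% = neutral control wells and 100% = IKK inhibitor VII at 50 µM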
# Conditions: CD40L-induced, 4 h, stronger effect = higher value; at 10 µM unless noted
row,Structure (SMILES),inhibition
1,C[C@@H]1C(=O)N[C@H](c2ccc3c(c2)OCO3)CC=CC[C@H](C)Oc2ccccc2C(=O)N1C (mixture of isomers),3.83% [at 25 µM] (inactive)
2,COc1ccc(C#Cc2ccc([C@@H]3[C@@H](CO)N4CCCCN(C(=O)c5ccncc5)C[C@@H]34)cc2)cc1,-18.8% [at 25 µM] (inactive)
3,Cc1ccc(S(=O)(=O)Nc2ccc3c(c2)C(=O)N([C@@H](C)CO)C[C@@H](C)[C@H](CN(C)C(=O)Nc2cccc4ccccc24)OCCCC[C@H](C)O3)cc1,9.18% (inactive)
4,O=C(NCC1CCCO1)c1ccc(S(=O)(=O)Nc2ccc(F)cc2)cc1 (stereo unspecified),7.17% (inactive)
5,Fc1ccccc1COc1ccccc1CNCc1ccncc1,0.766% (inactive)
6,CC(=O)Nc1cccc(C(=O)OCC(=O)c2ccc3c(c2)OCO3)c1,90.8% (active)
7,CCOc1ccc(S(=O)(=O)NCCC(=O)N2CCCCCCC2)cc1,7.35% (inactive)
8,O=C(CSc1ccccc1)Nc1cccc(S(=O)(=O)N2CCCCC2)c1,-2.87% (inactive)
9,NC(c1csc(NC(=O)Nc2cccc(C(F)(F)F)c2)n1)C1CCCCC1 (stereo unspecified),76.7% (active)
10,COc1ccc2c(c1)c1ncn(Cc3ccccn3)c(=O)c1n2C,56.2% (active)
11,c1ccc(CNCc2ccc(CNCc3ccccc3)cc2)cc1,-8.05% (inactive)
12,C/C=C/c1ccc(C2[C@H]3CNC[C@@H]2N3Cc2cccc(OC)c2)cc1 (stereo partly specified),-2.62% (inactive) and -20.4% (active)
13,CC(NC(=O)c1ccccc1)C(=O)Nc1ccccc1 (stereo unspecified),3.04% (inactive)
14,CC(=O)c1cc(C#N)c(N2CCCCC2)nc1C,12.8% (inactive)
15,COCCCN(C(=O)CSCc1ccc(C)cc1)c1c(N)n(Cc2ccccc2)c(=O)[nH]c1=O,10% (inactive)
16,O=C(C1CCCCC1)N1C[C@@H]2N[C@H](C1)C2c1ccc(-c2cccc(F)c2)cc1 (stereo partly specified),26.1% (inactive) and -22.9% (inactive)
17,O=C(Nc1cccc(C(F)(F)F)c1)c1cnccn1,-0.813% (inactive)
18,COc1ccc2c3c(n(C)c2c1)[C@H](CO)N(C(C)=O)CC31CN(Cc2ccc(Cl)cc2)C1,68% [at 25 µM] (active)
19,CS(=O)(=O)N1[C@H](C#N)[C@H](c2ccc(C#CC3CCCC3)cc2)[C@H]1CO,-13.6% [at 25 µM] (inactive)
20,CCc1noc(C)c1C(=O)N1CCN(S(=O)(=O)c2cccc(C(F)(F)F)c2)CC1,1.62% (inactive)
21,COc1ccc(-c2ccc(C3[C@@H]4CN(S(=O)(=O)c5cn(C)cn5)C[C@H]3N4)cc2)cc1 (stereo partly specified),-4.84% (inactive)

row,Structure (SMILES),inhibition
1,c1ccc(C(=NNc2nc3ccccc3s2)c2ccccn2)cc1,72.5% (active)
2,N#C[C@@H]1N[C@H](CO)[C@@H]1c1ccc(/C=C/c2ccccc2)cc1,-33.7% [at 25 µM] (inactive)
3,Cc1cc(C(=O)Cn2cnc3cc([N+](=O)[O-])ccc3c2=O)c(C)n1CC1CCCO1 (stereo unspecified),0.959% (inactive)
4,Cc1ccc(OCCCC(=O)Nc2ccc3c(c2)OCCO3)cc1,8.39% (inactive)
5,CCOc1ccc(NC(=O)NNC(=O)c2ccc(Cl)cc2Cl)cc1,10.3% (inactive)
6,Cc1ccsc1C(=O)OCC(=O)c1cc(C)n(CC2CCCO2)c1C (stereo unspecified),94% (active)
7,N#C[C@@H]1[C@@H](c2ccc(C#Cc3cccc(F)c3)cc2)[C@@H](CO)N1C(=O)C1CCC1,-11.1% (inactive)
8,C[C@H]1CN([C@@H](C)CO)C(=O)c2cc(C#CC3(O)CCCC3)cnc2O[C@@H]1CN(C)C(=O)Cc1ccccc1,-19.3% [at 25 µM] (inactive)
9,CCCN(CC(=O)Nc1ccccc1C)C(=O)c1ccc(OCC(=O)N2CCOCC2)c(OCC)c1,23.3% (active)
10,N#C[C@H]1N[C@H](CO)[C@@H]1c1ccc(C#Cc2ccccc2F)cc1,-56.4% [at 25 µM] (inactive)
11,CN(C)C(=O)c1ccc(-c2ccc(C3[C@@H]4CN(C(=O)Nc5ccccc5)C[C@H]3N4)cc2)cc1 (stereo partly specified),8.08% [at 25 µM] (inactive)
12,COc1ccccc1C(=O)NC(CCSC)C(=O)NNC(=O)c1ccccc1C (stereo unspecified),0.904% (inactive)
13,O=C(Cc1ccc(Cl)cc1)c1ccccc1,-54.5% (inactive)
14,CC(C)(Oc1ccc(Cl)cc1)C(=O)OCC(=O)NCCc1ccc(S(N)(=O)=O)cc1,11.6% (inactive)
15,Cc1ccc(S(=O)(=O)NCCC(=O)NCc2ccc(Cl)cc2)cc1C,0.373% (inactive)
16,CC(=O)Nc1cccc(C(=O)OCC(=O)NCc2cc(C)c(O)c(C)c2)c1,-53.4% (inactive)
17,O=C(Nc1ncccc1O)c1ccc(S(=O)(=O)N2CCCC2)cc1,-13.1% (inactive)
18,Cn1cnc(S(=O)(=O)N2C[C@@H]3N[C@H](C2)C3c2ccc(/C=C/c3ccccc3)cc2)c1 (stereo partly specified),-5.55% (inactive) and 3.57% (inactive)
19,O=C(C1CCOCC1)N1CC(=O)N2[C@H](CO)[C@@H](c3ccc(C#CC4CCCC4)cc3)[C@H]2C1,-2.24% (inactive)
20,N#C[C@H]1[C@H](c2ccc(C#Cc3ccc(F)cc3)cc2)[C@@H](CO)N1C(=O)C1CCCC1,58.9% (active)
21,O=C(OCC(=O)N1CCCC1=O)c1cc(S(=O)(=O)N2CCOCC2)ccc1Cl,17.8% (inactive)

row,Structure (SMILES),inhibition
1,N#C[C@@H]1N[C@@H](CO)[C@@H]1c1ccc(C#Cc2ccccc2F)cc1,-72.6% [at 25 µM] (active)
2,COc1ccc(C(=O)Nc2ccccc2C(=O)N/N=C/c2ccccc2OC)cc1,53.7% (active)
3,O=C1C(Cl)=C(Oc2ccccc2)C(=O)c2ccccc21,100% (active)
4,Oc1c(Cl)cc(Cl)c(Cl)c1Cc1c(O)c(Cl)cc(Cl)c1Cl,90.9% (active)
5,CC(C)N(Cc1nnc(-c2ccc(Cl)cc2)o1)C(=O)C1=COCCO1,3.68% (inactive)
6,COc1ccc(C(=O)COC(=O)c2nn(C)c(=O)c3ccccc23)c(OC)c1,4.47% (inactive)
7,Cn1cnc(S(=O)(=O)N2CCCCN3[C@@H](CO)[C@@H](c4ccc(C#CC5CCCC5)cc4)[C@@H]3C2)c1,2.82% [at 25 µM] (inactive)
8,CCC(=O)Nc1nnc(S(=O)(=O)N2CCCc3ccccc32)s1,5.48% (inactive)
9,CC1(C(=O)O)CCCN(C(=O)/C=C/c2ccccc2)C1 (stereo unspecified),4.26% (inactive)
10,COc1ccc(S(=O)(=O)N2CCOCC2)cc1NC(=O)CSc1cc(C)ccc1C,2.01% (inactive)
11,CCOc1ccc(S(=O)(=O)N2CCC(C(=O)OCc3ccc(OC)cc3)CC2)cc1,0.411% (inactive)
12,Cc1ccsc1C(=O)OCC(=O)c1cc2ccccc2o1,-95.3% (inactive)
13,Cc1ccc(S(=O)(=O)c2ccc(Oc3ccccc3)cc2)cc1,1.57% (inactive)
14,COc1ccccc1CNC(=O)COC(=O)CNS(=O)(=O)c1ccc(NC(C)=O)cc1,5.75% (inactive)
15,CN1CCC(N(C)C(=O)c2ccc(Cl)c(S(=O)(=O)Nc3ccc(Cl)cc3)c2)CC1,-2.41% (inactive)
16,Cc1ccc2cccc([N+](=O)[O-])c2n1,-0.702% (inactive)
17,CC(C)NC(=O)N1[C@H](C#N)[C@H](c2ccc(C#CC3CCCCC3)cc2)[C@H]1CO,52.1% (active)
18,CN(C)CCNC(=O)Nc1cccc(Cl)c1Cl,7.22% (inactive)
19,NC(c1ccccc1)c1csc(NC(=O)Nc2cccc(C(F)(F)F)c2)n1 (stereo unspecified),75% (active)
20,COCC(=O)N1CC2(CN(S(C)(=O)=O)C2)c2c(n(C)c3cc(OC)ccc23)[C@@H]1CO,2.58% [at 25 µM] (inactive)
21,CCCNC(=O)C1CC(=O)N(c2ccc(OCc3ccccc3)cc2)C1 (stereo unspecified),-7.3% (inactive)

row,Structure (SMILES),inhibition
1,O=C1COc2ccc(C(=O)COC(=O)c3ccccc3Cl)cc2N1,-59.8% (inactive)
2,CCc1nnc(NC(=O)c2cccc(S(=O)(=O)N(C)c3ccc(OC)cc3)c2)s1,2.59% (inactive)
3,COc1ccc(C#Cc2ccc([C@H]3[C@@H](CO)N4CCCCN(S(=O)(=O)c5cn(C)cn5)C[C@H]34)cc2)cc1,66.3% [at 25 µM] (active)
4,CCOC(=O)C(CC)/C(C)=N\NC(=O)c1cccc(C)c1 (stereo unspecified),-2.97% (inactive)
5,COc1ccc(CN2CCC(c3nc4ccc(Cl)cc4[nH]3)CC2)cc1,7.72% (inactive)
6,Cc1nc2cc3c(cc2s1)OCO3,3.54% (inactive)
7,COc1ccc(S(=O)(=O)NCCc2c[nH]c3ccccc23)cc1OC,6.21% (inactive)
8,COC(=O)Cc1c(-c2[nH]c3ccccc3c2CC(=O)OC)[nH]c2ccccc12,-13.2% (inactive)
9,O=C(Nc1ccc([N+](=O)[O-])cc1)OCCc1ccccn1,-49.3% (inactive)
10,CCC(=O)N1[C@@H](CO)[C@@H](c2ccc(C3=CCCC3)cc2)C12CN(C(=O)COC)C2,-9.07% [at 25 µM] (inactive)
11,Cc1ccnc(Nc2nc3ccccc3s2)n1,-62.3% (inactive)
12,O=C(NNC(=O)C1CCN(c2ncccn2)CC1)c1ccccc1,16.9% (inactive)
13,CCCCC(=O)Nc1ccc2c(c1)OCCO2,-54.6% (inactive)
14,NC(=O)COC(=O)c1sc2cc(F)ccc2c1Cl,-6.93% (inactive)
15,CC(C)(C)NC(=O)NC(=O)COC(=O)Cc1ccc(Cl)cc1Cl,15.3% (inactive)
16,COc1ccc2ccccc2c1CNc1nnnn1C,-1.14% (inactive)
17,O=C(COC(=O)c1ccc2c(c1)OCCO2)NCc1ccccc1Cl,-15% (inactive)
18,O=C(CCC(=O)c1cccs1)NC1CCCCCC1,-60% (inactive)

# — PubChem BioAssay AID1053188 (Broad Institute, 2014)
